± gives the uncertainty stated by the source.
Each molecule was assayed on FLX1 (assay: cell viability z-score within plate (CellTiter-Glo), mean of 3 biological replicates; higher = higher viability relative to plate (less growth inhibition)). Details: 2 µM; time (hr): 120.
Procedure: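 FLX1 fibrolamellar carcinoma cells (DNAJB1-PRKACA fusion), 600 cells/well in 384-well plates, treated with a Selleck kinase inhibitor library (L1200) at 2 uM for 5 days (120 hr); viability by CellTiter-Glo. A z-score was computed within each plate and averaged over three biological replicates.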

| SMILES | cell viability z-score within plate |
| --- | --- |
| CS(=O)(=O)CCNCc1ccc(-c2ccc3ncnc(Nc4ccc(OCc5cccc(F)c5)c(Cl)c4)c3c2)o1 [Lapatinib] | 0.823 ± 0.37 |
| CCc1cnn2c(NCc3ccc[n+]([O-])c3)cc(N3CCCC[C@H]3CCO)nc12 | 0.031 ± 0.76 |
| OCCn1cc(-c2cnc3nnn(Cc4ccc5ncccc5c4)c3n2)cn1 | 0.158 ± 1.6 |
| C=CCc1ccc(O)c(-c2ccc(O)c(CC=C)c2)c1 [Honokiol] | 0.237 ± 0.16 |
| CN(C)Cc1cccc(N/C(=C2\C(=O)Nc3cc(C(N)=O)ccc32)c2ccccc2)c1 | -0.208 ± 0.31 |
| Cc1ccc(Nc2nccc(N(C)c3ccc4c(C)n(C)nc4c3)n2)cc1S(N)(=O)=O | -0.43 ± 0.49 |
| Oc1ccc(Nc2nc(-c3ccc(Cl)cc3)cs2)cc1 | 0.219 ± 0.2 |
| S=C(NCc1ccc2c(c1)OCO2)N1CCN(c2ncnc3c2oc2ccccc23)CC1 [Amuvatinib (MP-470)] | -0.826 ± 0.77 |

— the supplement of paper PMC9925115
